Measurements from the antibiotic and cytotoxicity screens of Wong et al. (2023).
About 3,300 (8.5%) of roughly 39,000 compounds were called active. This is one part of a sample in which actives are shown more often than they occur.

Tested on: HepG2
Experiment: cytotoxicity call (relative viability < 0.9)
Details: 10 µM

| Structure (SMILES) | cytotoxicity call |
| --- | --- |
| C[C@H](CO)N1C[C@H](C)[C@H](CN(C)Cc2ccc(Cl)c(Cl)c2)Oc2ccc(NC(=O)Nc3ccc(F)cc3)cc2CC1=O | active |
| CCc1ccc(NC(=O)C2CCN(S(=O)(=O)c3c(C)[nH]c(=O)[nH]c3=O)CC2)cc1 | active |
| Cc1ccc(S(=O)(=O)N(C)C[C@H]2Oc3ccc(NC(=O)Nc4ccc(C(F)(F)F)cc4)cc3C(=O)N([C@H](C)CO)C[C@@H]2C)cc1 | inactive |
| Cc1ccc(S(=O)(=O)Nc2ccc3c(c2)C(=O)N([C@H](C)CO)C[C@@H](C)[C@H](CN(C)Cc2ccc(C(F)(F)F)cc2)OCCCC[C@@H](C)O3)cc1 | active |
| C[C@@H]1CN([C@@H](C)CO)S(=O)(=O)c2ccc(C#Cc3ccncc3)cc2O[C@H]1CN(C)C(=O)C1CCCCC1 | active |
| CO[C@H]1CN(C)C(=O)c2cc(NS(=O)(=O)c3cn(C)cn3)ccc2OC[C@@H](C)N(Cc2cccc(F)c2)C[C@@H]1C | inactive |
| C[C@H](CO)N1C[C@H](C)[C@@H](CN(C)Cc2ccc(C(F)(F)F)cc2)Oc2c(NC(=O)Nc3ccc4c(c3)OCO4)cccc2C1=O | inactive |
| CC1(C(=O)O)CCC2(C)CCC3(C)C(=CC(=O)C4C5(C)CCC(O)C(C)(C)C5CCC43C)C2C1 (configuration not stated) | inactive |
| C[C@H]1CN([C@@H](C)CO)C(=O)c2cccc(NC(=O)CCCCCC(=O)Nc3ccccc3N)c2O[C@H]1CN(C)C(=O)Nc1ccccc1 | inactive |
| COc1ccc2c3c([nH]c2c1)[C@H](CO)N(CC1CCCC1)C[C@]13CCN(CC1)C(=O)Nc1cccc(c1)F | inactive |
| C[C@@H]1CCCCO[C@@H](CN(C)S(=O)(=O)c2ccc(Cl)cc2)[C@@H](C)CN([C@H](C)CO)C(=O)c2cc(NC(=O)CCCCCC(=O)Nc3ccccc3N)ccc2O1 | inactive |
| CC(C)NC(=O)N(C)C[C@@H]1OCCCC[C@H](C)Oc2ccc(NS(C)(=O)=O)cc2C(=O)N([C@H](C)CO)C[C@@H]1C | inactive |
| C[C@@H]1CN([C@@H](C)CO)C(=O)c2c(c3ccccc3n2C)-c2ccccc2CO[C@H]1CN(C)Cc1ccc(C(F)(F)F)cc1 | inactive |
| C[C@@H]1CN([C@@H](C)CO)C(=O)c2cc(NC(=O)Nc3cccc4ccccc34)ccc2O[C@@H](C)CCCCO[C@H]1CN(C)CC1CCCCC1 | active |
| C[C@@H]1CN([C@H](C)CO)C(=O)c2cc(NS(=O)(=O)c3ccc(F)cc3)ccc2O[C@@H]1CN(C)Cc1ccncc1 | inactive |
| C[C@H]1CN([C@@H](C)CO)C(=O)c2cc(NC(=O)Cn3cnnn3)ccc2O[C@H]1CN(C)S(=O)(=O)c1ccc(Cl)cc1 | inactive |
| C[C@H](CO)N1C[C@H](C)[C@H](CN(C)C(=O)Nc2cccc3ccccc23)Oc2ccc(NC(=O)Nc3ccc(C(F)(F)F)cc3)cc2C1=O | inactive |
| O=C(/C=C/c1ccc(O)c(O)c1)O[C@@H]1[C@H](O)C[C@@](O)(C(=O)O)C[C@H]1OC(=O)/C=C/c1ccc(O)c(O)c1 | inactive |
| C[C@@H]1CN([C@H](C)CO)C(=O)c2cc(NS(=O)(=O)c3ccc(Cl)cc3)ccc2O[C@@H]1CN(C)Cc1ccc(C(F)(F)F)cc1 | active |
| C[C@@H]1CC[C@@]2(OC1)O[C@H]1C[C@H]3[C@H]4C[C@@H](O)[C@H]5C[C@@H](O[C@@H]6O[C@H](CO)[C@H](O[C@@H]7O[C@H](CO)[C@@H](O)[C@H](O[C@@H]8OC[C@@H](O)[C@H](O)[C@H]8O)[C@H]7O[C@@H]7O[C@H](CO)[C@@H](O[C@@H]8O[C@H](CO)[C@@H](O)[C@H](O)[C@H]8O)[C@H](O)[C@H]7O)[C@H](O)[C@H]6O)[C@H](O)C[C@]5(C)[C@@H]4CC[C@]3(C)[C@H]1[C@@H]2C | active |
| Cc1ccc(S(=O)(=O)N(C)C[C@@H]2OCCCC[C@@H](C)Oc3ccc(NC(=O)NC4CCCCC4)cc3C(=O)N([C@@H](C)CO)C[C@@H]2C)cc1 | inactive |
| CN(CP(=O)(O)CN1CCOCC1)S(C)(=O)=O | inactive |
| C[C@@H]1CN([C@H](C)CO)C(=O)Cc2cc(NC(=O)Nc3cccc4ccccc34)ccc2O[C@H]1CN(C)Cc1ccc(C(F)(F)F)cc1 | inactive |
| COc1ccc([C@@H](N)c2ccccc2)cc1 | inactive |

| Structure (SMILES) | cytotoxicity call |
| --- | --- |
| C[C@H](CO)N1C[C@H](C)[C@H](CN(C)CC2CCCCC2)Oc2c(NC(=O)c3cnccn3)cccc2C1=O | inactive |
| C[C@@H]1CN([C@@H](C)CO)C(=O)c2cc(NS(=O)(=O)c3ccc(Cl)cc3)ccc2O[C@@H](C)CCCCO[C@H]1CN(C)C(=O)c1ccccc1 | inactive |
| CO[C@@H]1CN(C)C(=O)c2ccc(NC(=O)C3CC3)cc2OC[C@@H](C)N(C(=O)C2CCOCC2)C[C@H]1C | inactive |
| CC(C)CNC(=O)[C@@]1(c2ccc([N+](=O)[O-])cc2)CC(=O)N(CC23CC4CC(CC(C4)C2)C3)[C@@H]1c1ccc(CO)cc1I | inactive |
| COc1ccc(NC(=O)Nc2ccc3c(c2)C(=O)N([C@@H](C)CO)C[C@@H](C)[C@H](CN(C)CC2CCCCC2)O3)cc1 | inactive |
| Cn1c(Nc2ccc(C(F)(F)F)cc2)nc2cc(Oc3ccnc(-c4ncc(C(F)(F)F)[nH]4)c3)ccc21 | active |
| C[C@H](CO)N1C[C@H](C)[C@H](CN(C)Cc2ccc(C(=O)Nc3ccccc3N)cc2)Oc2c(NC(=O)NC3CCCCC3)cccc2C1=O | active |
| CC(C)NC(=O)Nc1ccc2c(c1)C(=O)N(C)[C@H]1CC[C@H](CC(=O)NCc3ccc(F)cc3)O[C@@H]1CO2 | inactive |
| C[C@H](CO)N1C[C@H](C)[C@@H](CN(C)Cc2ccc(C(=O)Nc3ccccc3N)cc2)Oc2c(NC(=O)c3ccc(-c4nccs4)cc3)cccc2C1=O | inactive |
| COc1ccc(CN(C)C[C@@H]2OCCCC[C@@H](C)Oc3ccc(NS(=O)(=O)c4ccc(F)cc4)cc3C(=O)N([C@@H](C)CO)C[C@H]2C)cc1 | inactive |
| CC(C)n1c(C=CC(O)CC(O)CC(=O)[O-])c(-c2ccc(F)cc2)c2ccccc21.[Na+] (configuration not stated) | active |
| O=C(O)c1ccc2[nH]cnc2n1 | inactive |
| C[C@H](CO)N1C[C@H](C)[C@H](CN(C)Cc2ccc(-c3ccccc3)cc2)Oc2ccc(NC(=O)c3ccncc3)cc2CC1=O | inactive |
| CC1(C)[C@H]2C[C@@H](O[C@H]3O[C@@H](CO)[C@@H](O)[C@@H](O)[C@@H]3O)[C@@]1(C)C[C@@H]2O | inactive |
| COc1ccc(CN(C)C[C@H]2Oc3ccc(NC(=O)Nc4ccc(C(F)(F)F)cc4)cc3CC(=O)N([C@@H](C)CO)C[C@H]2C)cc1 | active |
| COc1ccc([Si](C)(C)[C@@H]2[C@@H](CC(=O)N3Cc4ccccc4C[C@H]3CO)O[C@]3(C(=O)N(Cc4ccc(I)cc4)c4ccccc43)[C@H]2C)cc1 | inactive |
| C[C@H](CO)N1C[C@H](C)[C@@H](CN(C)C(=O)Nc2ccc(F)cc2)Oc2ccc(NS(C)(=O)=O)cc2CC1=O | inactive |
| COc1ccc(NC(=O)Nc2ccc3c(c2)C(=O)N([C@H](C)CO)C[C@H](C)[C@@H](CN(C)Cc2ccc(Cl)c(Cl)c2)O3)cc1 | inactive |
| COc1ccc(NC(=O)Nc2ccc3c(c2)C(=O)N([C@H](C)CO)C[C@H](C)[C@H](CN(C)S(=O)(=O)c2ccc(F)cc2)OCCCC[C@@H](C)O3)cc1 | inactive |
| COc1ccc(NC(=O)Nc2ccc3c(c2)C(=O)N([C@H](C)CO)C[C@H](C)[C@@H](CN(C)S(=O)(=O)c2ccc(F)cc2)OCCCC[C@H](C)O3)cc1 | inactive |
| O=C(C[C@@H]1CC[C@H]2[C@@H](COC[C@H](O)CN2Cc2cc(F)ccc2F)O1)N[C@H]1CCN(Cc2ccccc2)C1 | inactive |
| CCOC(=O)c1cc2c(c(-c3cccc(Br)c3)n1)[C@@H](CCOC)N([S@](=O)C(C)(C)C)C2 | inactive |
| C[C@H]1CN([C@@H](C)CO)C(=O)c2cccc(NC(=O)Nc3cccc4ccccc34)c2O[C@H]1CN(C)C(=O)Nc1ccccc1 | inactive |
| C[C@H](CO)N1C[C@H](C)[C@@H](CN(C)C(=O)Nc2ccccc2C(F)(F)F)OCc2cnnn2CCCC1=O | inactive |

| Structure (SMILES) | cytotoxicity call |
| --- | --- |
| CC(C)(C)OC(=O)CC[C@]12N=C(c3ccc(OCCCO)cc3)O[C@H]1c1ccccc1CN(Cc1ccccc1)C2=O | inactive |
| C[C@@H](Oc1ccccc1Cl)c1nc2ccc(Cl)cc2[nH]1 | inactive |
| COc1ccccc1OC[C@@H](O)COC(N)=O | inactive |
| COc1ccc(CN(C)C[C@@H]2OCCCC[C@H](C)Oc3ccc(NS(=O)(=O)c4ccc(Cl)cc4)cc3C(=O)N([C@H](C)CO)C[C@@H]2C)cc1 | active |
| CC(C)[C@@H](N)c1nc2ccccc2[nH]1 | inactive |
| CCO[C@@H]1OC(C(=O)N2CCN(Cc3ccccc3)CC2)=C[C@H](c2ccc(Br)cc2)[C@H]1CCCOC(=O)NCCCCCC(=O)NO | inactive |
| C[C@@H]1CN([C@@H](C)CO)C(=O)Cc2cc(NC(=O)C3CC3)ccc2O[C@H]1CN(C)C(=O)Nc1ccc2c(c1)OCO2 | inactive |
| O=c1c2ccccc2oc2ccc(O)cc12 | inactive |
| O=C(N/N=C/[C@H](O)[C@H](O)[C@@H](O)[C@@H](O)CO)c1ccccn1 | inactive |
| COC(=O)c1cn(CC(N)=O)c2ccccc12 | inactive |
| C[C@H](CO)N1C[C@H](C)[C@H](CN(C)S(=O)(=O)c2ccc(F)cc2)OCCCC[C@H](C)Oc2ccc(NC(=O)c3ccccc3)cc2C1=O | inactive |
| C[C@H]1CCCCO[C@H](CN(C)Cc2ccc(Cl)c(Cl)c2)[C@@H](C)CN([C@@H](C)CO)C(=O)c2cc(NC(=O)NC3CCCCC3)ccc2O1 | inactive |
| COc1ccc(C#Cc2ccc3c(c2)[C@]2(C(=O)N3)[C@H](c3ccccc3OCCO)N3[C@H](c4ccccc4)[C@H](c4ccccc4)OC(=O)[C@H]3[C@@H]2C(=O)N2CCN(c3ncccn3)CC2)cc1 | active |
| O=C(N/N=C/[C@H](O)[C@@H](O)[C@H](O)[C@H](O)CO)c1ccccn1 | inactive |
| COc1ccc2c(c1)OC1c3ccc(OC)cc3OCC21 (configuration not stated) | inactive |
| C[C@@H]1CN([C@H](C)CO)C(=O)Cc2cc(NC(=O)Nc3cccc4ccccc34)ccc2O[C@H]1CN(C)CC1CCCCC1 | inactive |
| Cc1noc(C)c1NC(=O)N(C)C[C@H]1OCCCC[C@H](C)Oc2ccc(NC(=O)c3ccccc3)cc2C(=O)N([C@H](C)CO)C[C@@H]1C | inactive |
| C[C@@H]1CN([C@H](C)CO)C(=O)Cc2cc(NC(=O)Nc3cccc4ccccc34)ccc2O[C@@H]1CN(C)Cc1ccc(C(=O)Nc2ccccc2N)cc1 | inactive |
| Cc1ccc(S(=O)(=O)Nc2cccc3c2O[C@@H](CN(C)S(=O)(=O)c2ccc(F)cc2)[C@@H](C)CN([C@@H](C)CO)C3=O)cc1 | inactive |
| O=C(C[C@@H]1CC[C@H]2[C@@H](COC[C@@H](O)CN2C(=O)c2cccnc2)O1)NCC1CC1 | inactive |
| CC(=O)O[C@H]1CC[C@]2(C)[C@H]3CC[C@@]4(C)[C@H](c5ccoc5)OC(=O)[C@H]5O[C@]54[C@]3(C)[C@H](OC(C)=O)C[C@H]2C1(C)C | inactive |
| COc1ccc(CN(C)C[C@@H]2OCCCC[C@H](C)Oc3ccc(NC(=O)Nc4ccc(OC)cc4)cc3C(=O)N([C@@H](C)CO)C[C@@H]2C)cc1 | active |
| C[C@@H]1CCCCO[C@H](CN(C)CC2CCCCC2)[C@H](C)CN([C@H](C)CO)C(=O)c2cc(NC(=O)C3CCCCC3)ccc2O1 | inactive |
| C=C(C)C1CCC2(CO)CCC3(C)C(CCC4C5(C)CCC(O)C(C)(C)C5CCC43C)C12 (configuration not stated) | active |
